# From PubChem BioAssay AID686978 (National Center for Advancing Translational Sciences (NCATS), 2013)
# Where “and” joins values, the source holds several entries; their conditions need not be identical. Identical values can stand only once. The whole screen tested about 420,000 compounds, of which about 64,000 (15%) were called active. Roughly 27% stayed inconclusive and do not appear here. Calls follow the shape of the dose curve; as a rule, active = well fitted inhibition curve with a large enough effect; inconclusive = small, poorly fitted or top-dose-only effect; inactive = flat fitted curve, though single readings scatter. Not all results are given here.
# Test: qHTS for Inhibitors of human tyrosyl-DNA phosphodiesterase 1 (TDP1): qHTS in cells in absence of CPT; also: nearly all actives have a fitted effect of over 55% in size
# Conditions: DT40 Tdp1-/- hTDP1 cells, no CPT, ATP luminescence, 48 h; activity change, negative = growth inhibition: at 46.2 µM (top of the series)
# How it was run: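 A cellular qHTS used chicken DT40 cells lacking endogenous Tdp1 but carrying stably transfected human TDP1. Compounds were applied without camptothecin, and cell growth kinetics were judged by ATP-dependent luminescence after ≥48 hr.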
# % is scaled to controls: 0 for no effect and ±100 for the full control effect; potency is read from the fitted curve at half-maximal effect.
Compound,"activity change, negative = growth inhibition",Potency
CC1CN(C2CCCCC2)c2nc3c(c(=O)n(C)c(=O)n3C)n2C1 (stereo not given),-26.3% (inactive),
Cc1ccc2c(c1)c1c(c(=O)n(-c3ccccc3)c(=O)n1CC(=O)c1ccc(Cl)cc1)n2C,-11.5% (inactive),
CCCCNC(=O)CSc1nc2cc3c(cc2c(=O)n1CCCCCC(=O)NCc1ccc2c(c1)OCO2)OCO3,-7% (inactive),
CCCC(=O)Nc1ccc2c(c1)nc1n2CCSC1,-2.08% (inactive),
O=S(=O)(NC(=S)Nc1ccccc1)c1ccc(F)cc1,-14.4% (inactive),
O=C(O)Cc1ccc(NC(=O)c2cccs2)cc1,-24.9% (inactive),
Cc1ccc(-c2noc(CCC(N)=O)n2)cc1,-15.8% (inactive),
CC(C)c1ccc(NC(=O)Cn2ncc3ccccc32)cc1,-26.9% (inactive),
COc1ccc(-c2cc(C(F)(F)F)nc(S(C)(=O)=O)n2)cc1OC,,5.17 µM (active)
CC1(C)CN(c2ccc(-c3ccnc4ncnn34)cc2)C1=O,-20.8% (inactive),
Cc1ccccc1-c1nc2cc(NC(=O)c3cccc(OCCC(C)C)c3)ccc2o1,,5.17 µM (active)
O=C(c1ccc2c(c1)N(Cc1ccccc1F)C(=O)c1ccccc1S2(=O)=O)N1CCOCC1,-16.3% (inactive),
COc1cccc(C(=O)NC(=O)Nc2nc(C)cc(C(F)(F)F)n2)c1,2.08% (inactive),
N#Cc1c(N)sc2c1CCN(C(=O)OCc1ccccc1)C2,-24.9% (inactive),
Cc1nc(N2CCN(c3ccccn3)CC2)c2c(C)c(C(=O)Nc3ccc(F)cc3)sc2n1,,20.6 µM (active)
CCOC(=O)C1CCN(C(=O)Cn2cc(C#N)c3ccccc32)CC1,-11.5% (inactive),
CCOC(=O)Nc1ccc(NC(=O)OCC)cc1,-7.66% (inactive),
CCCCCC(=O)N1C[C@H](O)[C@@H](n2cc(COC(=O)c3ccccc3)nn2)C[C@@H]1c1ccc(C)cc1,,0.82 µM (active)
COc1ccc(OC)c(-c2c(=O)n(OCc3ccccc3Br)c3ccccc3[n+]2[O-])c1,,23.1 µM (active)
CCNc1nc(N)nc(-c2cc(Cl)ccc2OC)n1,-7.89% (inactive),
O=C(NC(=O)N1CCOCC1)c1ccccc1,0.215% (inactive),
O=C(Oc1ccccc1)Oc1ccc2c(c1)oc(=O)c1ccccc12,-12.5% (inactive),

Compound,"activity change, negative = growth inhibition",Potency
CN(C)S(=O)(=O)c1ccc(C(=O)NCC(C)(C)N2CCOCC2)cc1,-1.91% (inactive),
O=C(CSc1ccccc1)Nc1ccc(C(=O)Nc2cccc(O)c2)cc1,-13.8% (inactive),
Cc1ccc(Cl)cc1N1CCN(C(=O)c2cnc3c(-c4ccc(F)cc4)c(C)nn3c2C)CC1,-17.5% (inactive),
CCOC1CS(=O)(=O)CC1OCC (stereo not given),2.48% (inactive),
CCCN=C1N(C)C[C@@H]2[C@@H]3C(=O)N(Cc4ccccc4)C(=O)[C@@H]3[C@](C)(C(=O)OC)N12,2.25% (inactive),
COc1ccc(-n2ncc3c(N4CCCc5ccccc54)ncnc32)cc1,-29.4% (inactive),
CC(C)(C)NC(=O)COc1ccc(CNc2ccc3[nH]c(=O)[nH]c3c2)cc1,-19.9% (inactive),
COc1ccccc1-c1cc(C(=O)NCCCn2ccnc2)no1,-15.1% (inactive),
Cc1cc2c(cc1C)C(c1cccc(OC(C)C)c1)CC(=O)N2 (stereo not given),,23.1 µM (active)
CC1=C(C(N)=O)C(c2ccc(F)cc2)n2nc(CCCO)nc2N1 (stereo not given),4.07% (inactive),
COc1ccc(S(=O)(=O)Nc2ccc3oc(C)c(C(C)=O)c3c2)cc1,,5.17 µM (active)
COCCn1c(C)cc(C(=O)COC(=O)CNC(=O)c2ccco2)c1C,,inactive
CC1CCC(NC(=O)CNC(=O)c2ccc3ccccc3c2)CC1 (stereo not given),-29.2% (inactive),
NC(=O)N1CCc2ccccc21,,inactive
CN(CCc1ccccn1)C(=O)c1ccc(OC2CCN(CCc3ccccc3)CC2)cc1,-27% (inactive),
CCCc1nc2c([nH]1)C(c1cccnc1)C(C#N)=C(N)O2 (stereo not given),-10.3% (inactive),
CC1=C(C(=O)OC2CCCCC2)C(c2cccnc2)n2ncnc2N1 (stereo not given),,20.6 µM (active)
CCOC(=O)N1CCN(C(=O)c2ccc3nc4cc(Cl)ccc4c(=O)n3c2)CC1,-13.1% (inactive),
COc1ccc(CNS(=O)(=O)c2ccc(NC(=O)N3CCCCC3)cc2)cc1,,20.6 µM (active)
Cc1nc2nc[nH]n2c(=O)c1C/C=C/c1ccccc1,-2.31% (inactive),
CN1C(=O)c2ccccc2Sc2ccc(NC(=O)Cc3ccc(Cl)cc3)cc21,,16.4 µM (active)
CCC(=O)N(Cc1cc2cc(OC)ccc2[nH]c1=O)c1ccccc1C,-18.3% (inactive),

Compound,"activity change, negative = growth inhibition",Potency
Cc1nc(C)c2c(c1C(F)(F)F)-c1ccccc1C2(F)F,-11.9% (inactive),
C=CCn1c(CNC(=O)c2ccco2)nnc1SCC(=O)c1ccc(OC)cc1,-17.9% (inactive),
Cc1ccc(C2SCC(=O)N2c2ccccc2)cc1 (stereo not given),8.15% (inactive),
COc1cc2c(cc1OC)/C(=C/C(=O)c1ccc(NC(C)=O)cc1)NCC2,-28.9% (inactive),
COc1ccc(OC)c(CNC(=O)CCc2nc(-c3cccs3)no2)c1,-7.21% (inactive),
CC(C)CN(CC(C)C)CC(O)CN(c1ccccc1)S(=O)(=O)c1ccccc1[N+](=O)[O-] (stereo not given),,23.1 µM (active)
c1ccc(-c2cn3c(n2)CCc2ccc4cccnc4c2-3)cc1,,16.4 µM (active)
CCOC(=O)Cc1csc(NC(=O)COc2ccc3c(C)cc(=O)oc3c2)n1,-22.8% (inactive),
Cc1noc(C)c1S(=O)(=O)Nc1ccc(C(=O)O)cc1,-14.4% (inactive),
CC1(c2ccc3ccccc3c2)NC(=O)NC1=O (stereo not given),-3.58% (inactive),
Cc1ccc(/C=C2\CCn3c2nc2cc(C(=O)O)ccc2c3=O)c(C)c1,-17.8% (inactive),
CCCNc1c(N)c(=O)c1=O,-1.28% (inactive),
Cc1ccc2c(c1)N(CC(=O)N1CCC(O)CC1)C(=O)CO2,8.57% (inactive),
CC1COc2ccccc2N1C(=O)c1ccc(F)cc1 (stereo not given),4.13% (inactive),
COc1ccc(Cl)cc1NC(=O)NCC1CCN(Cc2ccccc2F)CC1,-0.532% (inactive),
CC1CCCN(C(=O)Cn2c(=O)oc3ccccc32)C1 (stereo not given),-3.54% (inactive),
O=C(OCC(=O)N1CCN(C(=O)c2ccco2)CC1)c1c(Cl)cccc1Cl,-11.4% (inactive),
Cc1nc2ccccn2c(=O)c1NC(=O)c1ccc(Br)o1,-7.88% (inactive),
COc1ccc(NC(=O)NC(C)c2c(-n3cccc3)sc(C)c2C)cc1OC (stereo not given),,16.4 µM (active)
O=C1c2ccccc2S(=O)(=O)N1Cc1c(F)cccc1Cl,-21.6% (inactive),
COc1cc(OC)cc(-c2nc3nc(C)c(CCC(=O)Nc4ccccc4)c(C)n3n2)c1,,29.1 µM (active)
Cc1ccc(S(=O)(=O)N[C@H](CO)C(C)C)cc1,-8.67% (inactive),

Compound,"activity change, negative = growth inhibition",Potency
O=C(NC1CCN(S(=O)(=O)c2ccc(F)cc2)CC1)c1ccccc1,6.91% (inactive),
COc1ccccc1NC(=O)CC(NCCN(C)C)C(=O)O (stereo not given),15.9% (inactive),
CCOC(=O)c1c(NC(C)=O)c2c3c(sc2n1Cc1c(C)cc(C)cc1C)CCCC3,,13 µM (active)
Cc1ccc2nc(/C(C#N)=C/c3ccccc3F)[nH]c2c1,,18.4 µM (active)
COC(=O)C1CCN(C(=O)NC2CC(=O)N(c3ccc4c(c3)OCCO4)C2)CC1 (stereo not given),0.284% (inactive),
Cc1cccc(C)c1NC(=O)C1(N(C(=O)c2ccccn2)c2ccc(O)cc2)CCCCC1,3.63% (inactive),
Cc1nn(Cc2ccc(F)cc2)c(C)c1NC(=O)c1noc2c1CCc1ccccc1-2,,18.4 µM (active) and 16.4 µM (active)
Cc1ccc(NC(=O)C2(N3CCC3=O)CCCCC2)cc1,10.4% (inactive),
COCCCNC(=S)N(Cc1ccccc1)Cc1ccc(F)cc1,-14.6% (inactive),
COc1cc(OC)cc(-c2sc3ccc(OC)cc3c2-c2ccc3cc[nH]c3c2)c1,-9.7% (inactive),
COc1ccc(Nc2ccc([N+](=O)[O-])cn2)cn1,-0.0035% (inactive),
CCC12CN3CC(CC)(CN(C1)C31C(=O)N(C)c3ccc(C)cc31)C2=O (stereo not given),-22.5% (inactive),
NC(N)=Nc1nc(-c2ccccc2)c2cc(Cl)ccc2n1,,16.4 µM (active)
CCC(=O)Oc1cccc(C(=O)Nc2ccc(-c3nnc(-c4ccco4)o3)cc2)c1,,5.8 µM (active)
Cc1nc2ccc(C(=O)N3CCN(c4ccccc4)CC3)cc2s1,-8.77% (inactive),
O=C(CCN1C(=O)C2C3CCC(C3)C2C1=O)Nc1ccc(Cl)cc1Cl (stereo not given),-25.1% (inactive),
CSc1c(SCc2ccccc2)cnn(Cc2ccccc2)c1=O,-12.4% (inactive),
COc1ccc(N=C(C)c2sc3ccccc3c2O)cc1,0.494% (inactive),
COc1ccc(C2=NOC(C(=O)NCc3ccco3)C2)cc1OC (stereo not given),,2.59 µM (active)
Cc1cc(C(C)(C)C)n2nc(C)c(-c3ccccc3)c2n1,-10.7% (inactive),
CC(C)NC(=O)N1CCCC2(CCN(C(=O)c3cccn3C)CC2)C1,1.59% (inactive),
COc1cc(/C=C/C(=O)O)cc(S(=O)(=O)Nc2ccccc2C(=O)NCCc2ccccc2)c1OC,0.839% (inactive),

Compound,"activity change, negative = growth inhibition",Potency
O=C1CCN(Cc2ccc([N+](=O)[O-])cc2)CCN1[C@H](CO)Cc1ccccc1,-29.7% (inactive),
O=C(/C=C/[C@H]1O[C@@H](n2cnc3c(NC(=O)c4ccccc4)ncnc32)[C@H](O)[C@@H]1O)NCc1ccccc1,-11.2% (inactive),
Cc1nc(-c2ccc(F)cc2)c(CC(=O)N(C)CC(=O)Nc2c(C)cccc2C)s1,-0.693% (inactive),
O=C1c2ccccc2C(=O)N1CCC(O)C[N+](=O)[O-] (stereo not given),-15.4% (inactive),
NS(=O)(=O)c1ccc(N=Cc2ccc(Br)s2)cc1,-1.33% (inactive),
COC(=O)c1ccc(CSc2nc3cc(Cl)ccc3o2)cc1,-11.2% (inactive),
COc1ccccc1-c1ccc(C(=O)N(C)C(C)c2ccon2)c(N2CCN(c3ccccc3F)CC2)n1 (stereo not given),-7.99% (inactive),
COc1ccc(CNC(=O)CN2C(=O)c3ccccc3S2(=O)=O)cc1,-24.4% (inactive),
COc1ccc(NC(=O)CCn2ccnc2)c(OC)c1,-19.5% (inactive),
CC1(C)CC(=O)C(C=NCCN2CCN(C(=S)Nc3cccc(Cl)c3)CC2)=C(O)C1,-14.6% (inactive),
C=CCn1c(COc2ccccc2)nnc1SCC(=O)NCC(=O)OCC,-27.1% (inactive),
CC(OC(=O)CNS(=O)(=O)/C=C/c1ccccc1)C(=O)Nc1ccc(S(=O)(=O)N2CCCC2)cc1 (stereo not given),-12.5% (inactive),
O=C(Nc1nnc(S(=O)(=O)N2CCCCCC2)s1)c1cccc(Br)c1,,4.61 µM (active) and 20.6 µM (active)
CCCC(C(=O)NC1CCCC1)N(C(=O)Cn1nnc(-c2ccc(C)o2)n1)c1cccc(O)c1 (stereo not given),-11.8% (inactive),
Cc1cc(C)cc(NC(=O)CSc2ccccc2)c1,-21.9% (inactive),
CCc1ccc(N2C(=O)CN(S(=O)(=O)CC)CC2(C)C(=O)NC2CCCCC2)cc1 (stereo not given),-19.8% (inactive),
Cc1ccc(NN=Nc2nc3c([nH]2)c(=O)n(C)c(=O)n3C)cc1,-24.2% (inactive),
COc1ccc(C(=O)Nc2ccnn2C2CCN(Cc3ccncc3)CC2)cc1,-9.39% (inactive),
Cc1noc(C)c1CCC(=O)O,1.68% (inactive),
CCCCCCCCCCOC(=O)Cn1c(COc2cccc(OC)c2)[n+](C)c2ccccc21,,2.31 µM (active)
COCCN1C=C2C(=O)C(C)(OC(=O)C3CCCC3)C(=O)C=C2C=C1c1ccsc1 (stereo not given),-8.49% (inactive),
COc1cccc(OCc2nnc3n2N=C(c2ccccc2)C(CC(=O)O)S3)c1 (stereo not given),-1.23% (inactive),
